Screening data: PubChem, National Center for Advancing Translational Sciences (NCATS)
Shown are actives, neighbours in structure and some others; about 21% of the full set was active somewhere.
ClpP mod: qHTS Assay for Activators of ClpP | 340,000 compounds, 1.9% hits | purified B. subtilis ClpP, FRET peptide cleavage, 20 min | Potency, µM (doses to about 57.5 µM), inactives show at the top dose activity change, negative = active; active = well fitted falling curve with a large enough effect; inconclusive = small, poorly fitted or top-dose-only effect; inactive = no such curve, though single readings can be large or run the other way; also: potency is read from the fitted curve at half-maximal effect; the source files actives as falling curves though it sought activators and does not explain the sign; nearly all actives have a fitted effect of over 65% in size
Target sequence (P80244 whole entry, looked up): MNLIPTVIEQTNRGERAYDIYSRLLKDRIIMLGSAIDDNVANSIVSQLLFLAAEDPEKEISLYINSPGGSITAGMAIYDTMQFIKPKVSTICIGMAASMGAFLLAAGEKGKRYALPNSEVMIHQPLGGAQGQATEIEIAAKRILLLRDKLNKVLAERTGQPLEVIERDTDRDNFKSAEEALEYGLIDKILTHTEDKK
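Purified B. subtilis ClpP, 10 microg/mL final in Tris/HCl pH8 with KCl, BSA, glycerol and Tween-20, cleaved an Abz/nitrotyrosine-quenched decapeptide. Fluorescence (ex 320, em 430) was read at 0 and 20 min at room temperature. Delta was normalized to 5.8 microM ADEP and DMSO/no-enzyme controls.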
D3 antag: blocks the human D3 dopamine receptor | D3R cells, DiscoveRx beta-arrestin luminescence, antagonist mode; hits give low values | max response, negative = inhibition, % | 360,000 compounds, 2.5% hits | AID 652054; in the data active = max response below about -50%; inconclusive = no clear call, values can overlap the other calls; also: % is scaled to controls: 0 for no effect and ±100 for the full control effect
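Cells plated overnight at 1500 cells/well, then exposed to library compounds with dopamine controls for 90 minutes at 37 degrees C. DiscoveRx reagent added for 30–60 minutes at room temperature; luminescence read, quantitative HTS format.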
IL-1B inflam inh: inhibitors of inflammasome signaling (IL-1 beta secretion). AID 743279. 360,000 compounds, 4.7% hits. THP-1 LPS/ATP IL-1B secretion, AlphaLISA, 16 h; hits give low values. activity change, % at 57.5 µM; in the data active = activity change below about -50%; inconclusive = mostly about -30% to -49%; also: % is scaled to controls: 0 for no effect and ±100 for the full control effect
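THP-1 cells pretreated 1 hr with compounds (up to 57.5 uM final), then stimulated with LPS (250 ng/mL final) plus ATP (1.25 mM final); secreted IL-1B measured by AlphaLISA after 16 hr, decreased signal indicating inhibition.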
DRD3 agonist: D3 dopamine receptor (human) agonism | D3R DiscoveRx beta-arrestin cells, luminescence, 90 min | max activation, % | 410,000 compounds, 0.58% hits | AID 652048; in the data active = max activation above about 30%; also: 0% is about no effect
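Cells at 1500/well, incubated overnight, then treated with pinned compounds (dopamine as control) for 90 min at 37 degrees C. DiscoveRx reagent added for 30 - 60 minutes at room temperature; luminescence read.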
TDP1 cell noCPT: qHTS for Inhibitors of human tyrosyl-DNA phosphodiesterase 1 (TDP1): qHTS in cells in absence of CPT; Potency, µM (titrated, usually from 46.2 µM), for the others: at the top dose activity change, negative = growth inhibition, actives largely listed as inhibitors; AID 686978, 2013; 420,000 compounds, 15% hits; DT40 Tdp1-/- hTDP1 cells, no CPT, ATP luminescence, 48 h; also: potency is read from the fitted curve at half-maximal effect; % is scaled to controls: 0 for no effect and ±100 for the full control effect; nearly all actives have a fitted effect of over 55% in size
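No-CPT arm: Tdp1-/-;hTDP1 DT40 cells (400/well) plus compounds, incubated ≥48 hr at 37 °C. Readout CellTiter-Glo luminescence.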
DT40 TDP1 CPT: DT40-hTDP1 cell growth loss with CPT; Potency, µM (highest dose often 46.2 µM), inactives show top-dose activity change, negative = growth inhibition, hits mostly inhibitors; chicken DT40 Tdp1-/-;hTDP1 cells + 20 nM CPT, ATP luminescence, 48 h; AID 686979; 420,000 compounds, 12% hits; also: potency is read from the fitted curve at half-maximal effect; % is scaled to controls: 0 for no effect and ±100 for the full control effect; nearly all actives have a fitted effect of over 55% in size
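Cell growth measured by CellTiter-Glo luminescence after a minimum 48 h, 37 C compound exposure with 20 nM CPT in Tdp1-knockout DT40 cells stably expressing hTDP1, seeded 400/well; qHTS titration format.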
* hit, by the source's call; u = inconclusive; x = no result shown. Unless noted, calls follow the shape of the dose curve; as a rule, active = well fitted inhibition curve with a large enough effect; inconclusive = small, poorly fitted or top-dose-only effect; inactive = flat fitted curve, though single readings scatter.

SMILES | ClpP mod | D3 antag | IL-1B inflam inh | DRD3 agonist | TDP1 cell noCPT | DT40 TDP1 CPT
Cc1ccc2c(CC(=O)Nc3cccc(C(F)(F)F)c3)coc2c1 | 1.0% | x | x | -7.5 | u | 16.4µM*
CNc1oc(-c2ccccc2Cl)nc1P(=O)(c1ccccc1)c1ccccc1 | -1.1% | -13.0 | -78.5* | 6.0 | 14.6µM* | u
Cc1ccc(-c2c3c(=O)n(C)c(=O)n(C)c3cn2-c2cc(C)ccc2O)cc1 | 3.55µM* | x | x | -4.5 | u | u
NC(=O)CCN(C1CCCCC1)S(=O)(=O)c1cccc2nsnc12 | x | 4.2 | 1.3 | 2.2 | -2.1% | 7.3%
Cc1ccc2cc(C#N)c(NCc3ccco3)nc2c1 | 25.1µM* | 0.0 | 12.5 | -2.2 | u | 23.1µM*
Cc1ccc(S(=O)(=O)CC(=O)N2CCN(c3ccc(F)cc3)CC2)cc1 | x | 16.9 | 0.0 | 5.3 | -25.4% | -7.6%
c1ccc(C2CC(c3ccccc3)n3c(nc4ccccc43)N2)cc1 (centres undefined) | -6.4% | 4.3 | 59.7 | 5.2 | 14.6µM* | 16.4µM*
COc1ccc(OC)c(CNS(=O)(=O)c2ccc3c(c2)CCCN3C(C)=O)c1 | -1.1% | x | x | 5.0 | u | u
Oc1c(CN2CCc3ccccc3C2)cc(Cl)c2cccnc12 | -2.5% | -138.9* | 30.6 | -24.8 | 5.8µM* | 5.8µM*
Cc1ccc(CN2CCOCCS2(=O)=O)cc1 | -2.0% | x | x | x | u | -24.7%
CC(OC(=O)CN1C(=O)c2ccccc2C1=O)C(=O)N(C)c1ccccc1 (centres undefined) | x | 7.9 | 10.8 | 1.0 | -2.0% | -1.5%
COc1ccc2c(c1)[N+](C)(C)C(C)(C)C=C2C | -1.8% | 2.8 | 41.9 | -0.8 | u | u
COC(=O)C1OC1c1cc([N+](=O)[O-])ccc1OC (centres undefined) | -3.6% | -28.3 | -20.7 | -11.5 | 0.9% | -2.6%
COc1ccc(OC)c([C@@H]2Nc3ccc(C(=O)O)cc3[C@@H]3C=CC[C@@H]32)c1 | -16.1% | x | x | 3.4 | u | u
COc1ccc(C(=O)Nc2nc(OCC(F)(F)F)cnc2/C=C\c2ccccc2)c(OC)c1 | 4.8% | 72.1 | -14.0 | -1.8 | u | 20.6µM*
Cc1ccc(-c2nc3n(n2)Cc2ccccc2-3)cc1 | -1.4% | u | -19.9 | -5.1 | u | u
CC[C@]12c3[nH]c4ccc(OC)cc4c3CCN1C(=O)C(CC(=O)NCCN1CCOCC1)C[C@@H]2C(=O)N1CCN(C(=O)c2ccco2)CC1 (some centres undefined) | -2.3% | 12.2 | 0.8 | -1.9 | 15.5% | 6.7%
COC(=O)CCSc1cc(NCCOC(C)=O)c([N+](=O)[O-])c2nonc12 | -1.2% | -11.6 | -97.3* | -2.6 | 17.8µM* | 11.2µM*
O=[N+]([O-])c1nn(-c2ccc(Cl)cc2)n(O)c1=NCc1ccccc1Cl | x | 0.0 | -3.7 | -0.5 | u | -17.8%
CN(C)CCCNC(=O)C[C@H]1C[C@H](C(=O)N2CCCCC2)[C@@]2(CCc3ccccc3)c3[nH]c4ccc(Cl)cc4c3CCN2C1=O | -3.5% | u | -7.5 | -16.3 | -14.6% | -21.0%
Cc1cc(C)nc(-n2nc(C)c(Oc3ccccc3O)c2C)n1 | 28.2µM* | 0.9 | 37.1 | 0.1 | -3.8% | 0.9%
CCc1ccc(/C=C2\SC(=S)N(CCCC(=O)NCCCN3CCOCC3)C2=O)cc1 | -0.3% | -5.4 | -56.7* | -10.3 | u | 20.6µM*
O=C(CN1CCOCC1)Nc1ccc(N2CCN(c3ccccc3)CC2)c(F)c1 | x | -4.3 | 34.1 | 6.1 | u | u
